This is a sample that favours compounds with a hit; in the whole collection about 7.6% have one here.
RORg inh = inhibitors of mouse ROR gamma transcriptional activity; hit rate 5.4% among 310,000; Drosophila S2 Gal4-RORgamma UAS-luciferase reporter, 20 h; AID 2551; P51450; Potency, µM (titrated, usually from 53.6 µM), actives largely listed as inhibitors; note: nearly all actives have a fitted effect of over 60% in size
Target sequence (P51450 whole entry, looked up, the tested form may be a part): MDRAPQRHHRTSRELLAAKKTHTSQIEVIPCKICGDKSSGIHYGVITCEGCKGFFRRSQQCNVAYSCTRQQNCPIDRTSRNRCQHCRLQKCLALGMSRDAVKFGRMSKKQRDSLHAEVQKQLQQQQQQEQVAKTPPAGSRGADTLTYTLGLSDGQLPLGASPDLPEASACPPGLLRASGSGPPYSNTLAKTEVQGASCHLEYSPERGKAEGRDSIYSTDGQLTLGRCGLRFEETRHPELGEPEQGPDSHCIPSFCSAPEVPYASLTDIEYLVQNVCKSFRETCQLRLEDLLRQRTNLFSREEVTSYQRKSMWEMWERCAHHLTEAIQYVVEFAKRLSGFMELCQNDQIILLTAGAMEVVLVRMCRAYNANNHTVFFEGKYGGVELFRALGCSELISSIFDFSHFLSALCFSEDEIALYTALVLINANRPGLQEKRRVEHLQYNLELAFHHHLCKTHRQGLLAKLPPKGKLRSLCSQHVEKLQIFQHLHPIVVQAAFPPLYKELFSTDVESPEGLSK
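Compounds are pin-transferred onto Drosophila Schneider cells expressing a copper-inducible Gal4–ROR gamma transactivation domain fusion. After 1 hr, copper sulfate is added to 700 uM final; luciferase is read 20 hr later.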
ELG1 repair inh = ELG1-dependent DNA repair inhibition; HEK293T ELG1-luciferase reporter, luminescence, 16 h; DNA damage induced by 5-fluorouridine; Potency, µM (doses to about 46.1 µM), usual class: inhibitors; hit rate 2.3% among 330,000; AID 504467; note: nearly all actives have a fitted effect of over 55% in size
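DMSO vehicle served as the neutral condition. Each well held 2,000 cells given 5-fluorouridine plus compound; after 16 hr at 37 °C/5% CO2, ONE-Glo was added and luciferase measured 30 min later.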
p53 reactivation = re-activators of mutant p53; H1299 p53-A138V BP100-luciferase reporter, luminescence, 24 h; Potency, µM (highest dose often 92.2 µM), usual class: activators; hit rate 0.063% among 320,000; AID 504706; note: nearly all actives have a fitted effect of over 45% in size
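H1299 (p53-null), stable ts p53-A138V + BP100-Luc; 1000 cells/well, Opti-MEM/10% FBS; cpd 4 pt, 1:5; 24 h, 37 deg C, 5% CO2; detection reagent 10 min RT; luminescence.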
Gal4-VP16 FLuc = counter-screen for ROR gamma inhibitors: Gal4-VP16 reporter; hit rate 3.5% among 310,000; Drosophila S2 Gal4-VP16 UAS-luciferase, luminescence, 20 h; Potency, µM (highest dose often 53.6 µM), hits mostly inhibitors;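 note: Gal4-VP16 expression switched on by copper sulfate through the metallothionein promoter; nearly all actives have a fitted effect of over 50% in size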
Giardia killer = kills Giardia lamblia; Giardia lamblia trophozoite viability; activity change, % at 7.66 µM, hits read low; hit rate 0.15% among 340,000; in the data active = activity change below about -80%; inconclusive = between about -30% and that limit;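 note: parasites exposed to compound for two days anaerobically before the ATP read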
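Each well holds 100 Giardia trophozoites and compound. After two days (48 hrs) at 37 deg C in anaerobic conditions, ATP is quantified by luminescence.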
BRCA1 expr up = activators of BRCA1 expression; MCF7-BRCA1-FFLuc reporter, luminescence, 48 h; response scale: scaled: vehicle 0%, 10 µM genistein 100%; Potency, µM (series often up to 46.1 µM), actives largely listed as activators; AID 624202; hit rate 1.1% among 380,000; note: nearly all actives have a fitted effect of over 80% in size
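First, MCF7-BRCA1-FFLuc cells (2000/well) attach for 2 h; next, compounds are pin-added and incubated 48 h at 37 °C; finally, luciferase reagent is added and luminescence read after 15 min.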
Hits are given with their value; n = inactive; u = inconclusive; x = not tested or not shown; [ ] = remark or other dose. Unless noted, calls come from the whole dose curve; as a rule, active = well fitted curve in the direction sought with a large enough effect; inconclusive = small, poorly fitted or top-dose-only effect, or another doubt; inactive = no such curve, though single readings can be large; an effect the other way counts as inactive or inconclusive.

SMILES	RORg inh	ELG1 repair inh	p53 reactivation	Gal4-VP16 FLuc	Giardia killer	BRCA1 expr up
CCOC(CNc1cc(C)nc2c(-c3ccccc3OC)c(C)nn12)OCC	n	n	n	n	n	n
O=C(CCCSc1nc2ccccc2s1)NC1=NCCS1	0.89µM	n	n	4.5µM	n	n
CCOC(=O)N1CCC(N2Cc3cccc(C(=O)NCc4ccc(C)cc4)c3C2=O)CC1	n	16.4µM	n	n	n	n
O=C(NNC(=S)NCc1ccccc1)c1ccc(Br)cc1	7.9µM	n	n	n	u	n
O=C(Nc1cccnc1)c1ccc(N2CCOCC2)c([N+](=O)[O-])c1	u	n	x	n	n	n
COc1ccc(NC(=O)c2oc3ccccc3c2NC(=O)COc2ccc(F)cc2)c(OC)c1	x	x	x	x	x	n
Cc1cc(C)cc(NC(=O)CN2C(=O)CSc3ccc(S(=O)(=O)N(C)C)cc32)c1	x	x	x	x	x	n
O=C(CSc1cccc[n+]1[O-])c1cc(Cl)ccc1Cl	11.2µM	u	n	u	n	n
COc1cc(NC(=O)c2cc([N+](=O)[O-])ccc2NC(=O)CNC2CCCCC2C)cc(OC)c1 (configuration not stated)	n	u	n	n	n	n
O=C(Nc1cccc([N+](=O)[O-])c1)NC1CCCCCCC1	u	u	n	u	n	6.3µM
NC(=O)C1CCN(c2nc(-c3ccccc3Br)cs2)CC1	x	u	u	x	n	n
Cc1ccc(CS(=O)(=O)Cc2ccc(C(=O)NC3CCCCCC3)o2)cc1	u	18µM	n	n	n	n
Cc1ccc2sc(N3CCN(C(=O)CCS(=O)(=O)c4ccc(Cl)cc4)CC3)nc2c1C	x	x	x	x	x	n
CCC(=O)Nc1ccc(-c2ccc(N3CCC(C)CC3)nn2)cc1	3.55µM	u	u	u	n	u
O=C(Nc1ccncc1)c1sc2ccccc2c1Cl	n	n	n	n[10 µM]	n	n
O=C(Nc1cccnc1Cl)C1CCCN(c2ncnc3c2nc2n3CCCCC2)C1 (configuration not stated)	n	15µM	n	n	n	n
COc1cc(F)ccc1-c1csc(C(O)c2ccccc2)n1 (configuration not stated)	x	x	x	x	x	n
COc1cccc(C=NN2CCCCCC2)c1OC	x	x	x	x	n	11µM
Cc1cccc(/C=N/NC(=O)c2cc(Br)ccc2OCc2ccccc2)n1	u	n	n	n	n	n
COc1cc(NC(=S)Nc2cccnc2)cc(OC)c1	10µM	n	n	u	n	n
CN(C)S(=O)(=O)N1CCC(Oc2cccc(C(=O)NC3CCCCCC3)c2)CC1	n	16.4µM	n	u	n	n
CCc1ccc(C(=O)CSC2=C(C#N)C(c3ccco3)C(C(C)=O)=C(C)N2)cc1 (configuration not stated)	6.3µM	n	n	u	n	n
CCOc1ccc(S(=O)(=O)N2CCN(C(=O)c3oc4ccc(OC)cc4c3C)CC2)cc1	x	21µM	n	x	n	n
COc1ccc(O[C@H]2C=C[C@@H](c3ccccc3)O[C@H]2CO/N=C(/C)CCC(=O)OC[C@@H]2O[C@H](c3ccccc3)C=C[C@@H]2Oc2ccc(OC)cc2)cc1	n[10 µM]	x	x	n[10 µM]	x	x
COc1ccc(C(=O)NNC2=C(C(=O)C(F)(F)F)CCC2)cc1	14µM	u	n	u	n	n
SMILES	RORg inh	ELG1 repair inh	p53 reactivation	Gal4-VP16 FLuc	Giardia killer	BRCA1 expr up
Cc1cc(N/N=C/c2ccccc2[N+](=O)[O-])nc(-n2nc(C)cc2C)n1	u	13µM	n	0.89µM	n	n
COc1ccccc1Nc1nc(NCCCN(C)C)nc(N)c1[N+](=O)[O-]	u	n	n	15.8µM	n	n
O=C(NC(=Nc1nc2ccccc2o1)NC(=O)c1ccccc1)c1ccccc1	n	u	n	n	n	n
CCc1ccc(C(=O)Nc2ccc3nc(C)ccc3c2)cc1	n	u	u	n	n	3.2µM
CCC(=O)Nc1cccc(-c2ccc(N3CCC(C)CC3)nn2)c1	2.51µM	u	n	3.98µM	-85.1	n
CC(C)Cn1c(-c2cccs2)nc2ccccc21	n	u	n	u	n	n
O=C(N/N=C/c1cc(Br)c(O)c(Br)c1O)c1cccnc1	u	u	n	u	n	n
COc1ccc(NC(=O)CCC(=O)N/N=C/c2ccc([N+](=O)[O-])s2)cc1	n	u	u	u	n	n
NNc1ccc(Cc2ccc(Cl)cc2Cl)nn1	3.5µM	u	n	u	n	n
COc1cccc2c(SCC(=O)N/N=C/c3ccc(O)cc3O)cc(C)nc12	u	n	n	n	n	n
C/C(=N\NC(=O)c1cc(C)oc1C)c1ccc2ccccc2c1	2.2µM	n	n	n	n	n
O=C(NC1=NCCS1)c1cc2ccccc2o1	7.08µM	u	n	8.91µM	u	n
COc1ccc(NCc2ccc([N+](=O)[O-])s2)c(OC)c1	n	n	u	11.2µM	u	n
COC(=O)NC(=S)Nc1ccc(Oc2ccc(Cl)cc2Cl)c(Cl)c1	2.2µM	n	n	u	n	n
COc1ccc(NC(=O)c2nc[nH]c2C(=O)N[C@@H](C)C(=O)OC(C)(C)C)cc1	11µM	n	n	u	n	n
COC(=O)c1ccc(Cn2c(O)c(N=NC(N)=S)c3ccccc32)o1	1.12µM	u	n	12.6µM	n	n
CC(=O)OCCCNc1cc(Sc2ccc(C)cc2)c2nonc2c1[N+](=O)[O-]	n	u	n	u	n	n
O=C(Nc1ccccc1C(=O)O)c1cccc(F)c1	x	x	x	x	n	n
CC(C)C[C@H]1COc2cc(N3CCSCC3)ccc2S(=O)(=O)N1	x	x	x	x	x	n
O=C(c1ccc(N2CCOCC2)c([N+](=O)[O-])c1)N1CCCCC1	n	n	n	n	n	n
C=CCN=C1S/C(=C/c2cccc([N+](=O)[O-])c2)C(=O)N1CC=C	n	u	n	n	n	n
CCc1ccc(Nc2cc(C)nc3ncnn23)cc1	n[1.91 µM]	u	n	n	n	n
CCn1c(N2CCN(Cc3ccc([N+](=O)[O-])cc3)CC2)nc2ccccc21	n	u	n	n	n	n
COc1ccc(S(=O)(=O)Nc2cccc(S(=O)(=O)N3CCCCC3)c2)cc1	x	n	n	x	n	n
Cc1ccc(-n2cc(CN3CCCN(C=O)CC3)c(-c3ccc(F)cc3)n2)cc1	n	23.1µM	n	n	n	n
SMILES	RORg inh	ELG1 repair inh	p53 reactivation	Gal4-VP16 FLuc	Giardia killer	BRCA1 expr up
CC1=CC(C)(C)NC(=S)N1c1ccc(C)cc1	1.6µM	n	n	3.5µM	n	n
O=C(NCCCn1ccnc1)c1cc2cc([N+](=O)[O-])ccc2oc1=O	n	n	n	n	n	n
S=c1[nH]nc(-c2ccco2)n1C1CCCCC1	10µM	n	n	u	n	n
CNC(=S)N1CCN(c2nc(-c3ccc(F)cc3)cs2)CC1	x	n	x	x	n	n
O=[N+]([O-])c1ccc(/C=N/Nc2nc(-c3ccccc3)c3cc(Br)ccc3n2)o1	n	n	n	n	-91	n
CC(=O)NC(=S)Nc1ccc(NC(=S)NC(=O)c2cccs2)cc1	n	n	n	n	n	n

Screening data deposited in PubChem BioAssay by National Center for Advancing Translational Sciences (NCATS).
